Reference: PubChem BioAssay (EPA / NIEHS)
Calls of active or inactive are those of the source. How the source made its calls: active means hit-call score of the fitted dose curve at least 0.9, where 1 is the maximum; inactive means score below 0.9.

What was measured:
Details in all cases: mRNA level, 48 h; actives raise or lower the signal
[1] = read-out: Cytochrome P450 7A1 (Homo sapiens) (UniProt P22680); test: LTEA_HepaRG_CYP7A1: Life Technologies and Expression Analysis (LTEA) Assay for Cytochrome P450 7A1 (CYP7A1) using HepaRG (AID 2283496)
In short: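 HepaRG cells plated 48 h, then switched to serum-free induction medium and exposed in duplicate for 48 h to 8-point half-log series from 100 uM in 0.5% DMSO. CYP7A1 mRNA by qRT-PCR (TaqMan), normalized to ACTB/GAPDH/POLR2A; bidirectional fit versus DMSO.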

[2] = read-out: Glutathione S-Transferase (GSTA2), GSTA2 (gene 2939); test: LTEA_HepaRG_GSTA2: Life Technologies and Expression Analysis (LTEA) Assay for Glutathione S-Transferase (GSTA2) using HepaRG (AID 2283497)
In short: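 HepaRG, 48 h dosing, 8-pt half-log CRC from 100 uM, 0.5% DMSO vehicle, n=2; RNA → Fluidigm TaqMan qRT-PCR; GSTA2 vs ACTB/GAPDH/POLR2A; gain/loss fit vs DMSO.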

[3] = read-out: Glutamate-cysteine ligase catalytic (GCLC), GCLC (gene 2729); test: LTEA_HepaRG_GCLC: Life Technologies and Expression Analysis (LTEA) Assay for Glutamate-cysteine ligase catalytic (GCLC) using HepaRG (AID 2283498)
In short: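 Read-out is GCLC transcript level by Fluidigm-based TaqMan qRT-PCR, normalized to three housekeeping genes and fitted in both directions relative to 0.5% DMSO. Human HepaRG cells received chemicals for 48 h, up to 100 uM.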

[4] = read-out: growth arrest and DNA damage 45 (GADD45G), GADD45G (gene 10912); test: LTEA_HepaRG_GADD45G: Life Technologies and Expression Analysis (LTEA) Assay for growth arrest and DNA damage 45 (GADD45G) using HepaRG (AID 2283499)
In short: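 Human hepatic HepaRG line treated 48 h with chemicals (eight concentrations, half-log steps from 100 uM); transcript induction or repression of GADD45G scored by qRT-PCR versus DMSO vehicle.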

[5] = read-out: Glutamate-cysteine ligase regulatory (GCLM), GCLM (gene 2730); test: LTEA_HepaRG_GCLM: Life Technologies and Expression Analysis (LTEA) Assay for Glutamate-cysteine ligase regulatory (GCLM) using HepaRG (AID 2283500)
In short: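 Differentiated HepaRG cells exposed 48 h in serum-free induction medium to eight half-log concentrations up to 100 uM (0.5% DMSO). GCLM mRNA by TaqMan qRT-PCR, normalized to ACTB, GAPDH and POLR2A; bidirectional fit versus DMSO.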

[6] = read-out: Glutathione S-transferase M3 (GSTM3), GSTM3 (gene 2947); test: LTEA_HepaRG_GSTM3: Life Technologies and Expression Analysis (LTEA) Assay for Glutathione S-transferase M3 (GSTM3) using HepaRG (AID 2283501)
In short: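 Changes in GSTM3 expression, an oxidative-stress marker, were scored by bidirectional curve fitting against 0.5% DMSO vehicle. Human HepaRG cultures received chemicals for 48 h in duplicate, highest concentration 100 uM with half-log dilutions.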

[7] = read-out: Heat shock 70 kDa protein 1 (HSPA1A), gene 3303; test: LTEA_HepaRG_HSPA1A: Life Technologies and Expression Analysis (LTEA) Assay for Heat shock 70 kDa protein 1 (HSPA1A) using HepaRG (AID 2283502)
In short: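 Human HepaRG cells in serum-free induction medium were exposed in duplicate for 48 h to 8 half-log concentrations, highest 100 uM, in 0.5% DMSO. HSPA1A mRNA read by TaqMan qRT-PCR, normalized to ACTB, GAPDH, POLR2A, fitted bidirectionally against DMSO.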

[8] = read-out: Hypoxia-inducible factor 1-alpha (Homo sapiens) (UniProt Q16665); test: LTEA_HepaRG_HIF1A: Life Technologies and Expression Analysis (LTEA) Assay for Hypoxia-inducible factor 1 (HIF1A) Trancription factor using HepaRG (AID 2283503)
In short: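 Differentiated HepaRG cells in serum-free induction medium exposed 48 h, in duplicate, to 8-point half-log series from 100 uM in 0.5% DMSO. HIF1A mRNA measured by TaqMan qRT-PCR, normalized to ACTB/GAPDH/POLR2A, fitted bidirectionally versus DMSO.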

[9] = read-out: 3-Hydroxy-3-Methylglutaryl-CoA Synthase 2 (HMGCS2), HMGCS2 (gene 3158); test: LTEA_HepaRG_HMGCS2: Life Technologies and Expression Analysis (LTEA) Assay for 3-Hydroxy-3-Methylglutaryl-CoA Synthase 2 (HMGCS2) using HepaRG (AID 2283504)
In short: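 Expression of HMGCS2 in human HepaRG liver cells is measured by qRT-PCR 48 h after dosing (highest 100 uM, half-log series, 0.5% DMSO). Values come from bidirectional concentration-response fitting with DMSO as baseline.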

HGF (gene 3082) = test: LTEA_HepaRG_HGF: Life Technologies and Expression Analysis (LTEA) Assay for Hepatocyte Growth Facto (HGF) using HepaRG (AID 2283505)
In short: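 Gain or loss of HGF mRNA in human HepaRG liver cells after 48 h chemical exposure; eight concentrations up to 100 uM with 0.5% DMSO vehicle, quantified by TaqMan qRT-PCR.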

Measured: AC50

Chain of Hypoxia-inducible factor 1-alpha (Homo sapiens) (Q16665 whole entry, looked up): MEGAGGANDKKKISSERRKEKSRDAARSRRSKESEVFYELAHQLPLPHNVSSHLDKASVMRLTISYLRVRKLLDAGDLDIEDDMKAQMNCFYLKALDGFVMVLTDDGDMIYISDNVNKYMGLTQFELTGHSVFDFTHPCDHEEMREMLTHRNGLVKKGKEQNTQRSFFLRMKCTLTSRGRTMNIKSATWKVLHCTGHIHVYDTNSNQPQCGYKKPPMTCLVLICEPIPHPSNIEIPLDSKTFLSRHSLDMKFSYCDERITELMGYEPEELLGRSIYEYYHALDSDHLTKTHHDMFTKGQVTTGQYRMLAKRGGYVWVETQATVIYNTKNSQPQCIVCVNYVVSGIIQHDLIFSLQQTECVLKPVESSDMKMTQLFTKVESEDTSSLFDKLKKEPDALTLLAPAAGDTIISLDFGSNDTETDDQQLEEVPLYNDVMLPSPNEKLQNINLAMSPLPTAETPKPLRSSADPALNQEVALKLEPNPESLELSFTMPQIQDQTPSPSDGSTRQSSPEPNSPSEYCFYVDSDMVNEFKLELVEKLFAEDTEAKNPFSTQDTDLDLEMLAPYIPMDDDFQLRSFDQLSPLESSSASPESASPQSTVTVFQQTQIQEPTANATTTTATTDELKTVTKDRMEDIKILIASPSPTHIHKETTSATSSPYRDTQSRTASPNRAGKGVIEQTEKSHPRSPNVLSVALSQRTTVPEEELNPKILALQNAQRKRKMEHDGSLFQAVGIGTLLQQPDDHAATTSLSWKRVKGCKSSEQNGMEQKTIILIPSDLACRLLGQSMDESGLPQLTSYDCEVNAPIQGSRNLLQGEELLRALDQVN

Cc1cc(SC2=C(O)C[C@@](CCc3ccc(N)cc3)(C(C)C)OC2=O)c(C(C)(C)C)cc1CO
active: [1] 16.1 µM | [9] 16.8 µM
inactive: all other assays above

C=CCCCCCCCCCCCC
inactive: all assays above

CCCCC(CC)COC(=O)CCCCCCCC(=O)OCC(CC)CCCC (configuration not stated)
inactive: all assays above

CC(C)COC(=O)CCCCC(=O)OCC(C)C
inactive: all assays above

O=C1c2c(O)cccc2Cc2cccc(O)c21
inactive: all assays above

O=NO
inactive: all assays above

O=C(N[C@@H](c1ccccc1)[C@@H]1CCCCN1)c1cccc(C(F)(F)F)c1Cl
active: [1] 21.3 µM | [2] 76.6 µM | [4] 82.8 µM | [7] 50 µM | [9] 69.4 µM
inactive: all other assays above

O=C(O)CN(CC(=O)O)CC(=O)O
inactive: all assays above

CCCCCCC(C=O)=Cc1ccccc1
inactive: all assays above

CCN(CC)CCOc1ccc(C(=C(Cl)c2ccccc2)c2ccccc2)cc1
active: [1] 13.3 µM | [2] 78.6 µM | [5] 78 µM | [9] 29.2 µM
inactive: all other assays above

COc1ccc(C(=O)Nc2nc3ccccc3c(NCc3ccccc3)c2C#N)cc1
active: [1] 17.8 µM | [2] 20.5 µM | [4] 14.3 µM | [5] 10.9 µM
inactive: all other assays above

O=C(NS(=O)(=O)/C=C/c1cccs1)c1ccc(F)cc1Br
active: [1] 27.9 µM | [9] 71 µM
inactive: all other assays above

CC1=C(C)S(=O)(=O)CCS1(=O)=O
active: [1] 92.6 µM | [2] 90.3 µM | [3] 70.6 µM | [5] 0.214 µM | [8] 77.1 µM
inactive: [4] | [6] | [7] | [9] | HGF (gene 3082)

CC(=O)CC(c1ccccc1)c1c(O)c2ccccc2oc1=O (configuration not stated)
inactive: all assays above

CC(=O)S[C@H](C(=O)N[C@H]1Cc2ccccc2[C@H]2CCC[C@@H](C(=O)O)N2C1=O)C(C)C
inactive: all assays above

COC(=O)CCC(=O)OC
inactive: all assays above

COC(=O)CCCC(=O)OC
inactive: all assays above

CSc1ccc(Oc2ccc(S(N)(=O)=O)cc2CN(C)C)cc1C
active: [4] 50 µM | [9] 63.9 µM
inactive: all other assays above

OCC(O)CO
inactive: all assays above

CCCCc1nc2cccnc2n1Cc1ccc(-c2ccccc2-c2nnn[nH]2)cc1
active: [1] 26.6 µM
inactive: all other assays above

CCCC(=O)O
inactive: all assays above

CN(C)C(=O)NC1(c2ccccc2)CCN(CCC[C@]2(c3ccc(Cl)c(Cl)c3)CCCN(C(=O)c3ccccc3)C2)CC1
inactive: [6] | [8] | [9]
active: [1] 22.2 µM | [2] 20.3 µM | [3] 21.9 µM | [4] 20.4 µM | [5] 12.5 µM | [7] 20.5 µM | HGF (gene 3082) 22.5 µM

CC(=O)OC1CC(C)OC(C)O1 (configuration not stated)
inactive: all assays above

OCC(CO)n1cnc(-c2ccc(F)cc2)c1-c1ccnc(Oc2ccccc2)n1
active: [7] 37 µM
inactive: all other assays above

CC(C)(O)c1ccc(CNC(=O)c2cccnc2Oc2ccc(F)cc2)cc1
inactive: all assays above

O=C1O[C@H]([C@H](O)CO)C(O)=C1O
inactive: all assays above

O=C(O)c1cccnc1
not listed: HGF (gene 3082)
inactive: all other assays above

CC(C)c1cccc(C(C)C)c1
inactive: all assays above

C=CCc1ccc(OC)c(OC)c1
inactive: all assays above

CN(C)C(=O)NC1(c2ccccc2)CCN(CC[C@@]2(c3ccc(F)c(F)c3)CN(C(=O)c3ccccc3)CCO2)CC1
active: [4] 75.1 µM | [9] 47 µM
inactive: all other assays above

O=C1CCCCC1
not listed: [4]
inactive: all other assays above

CC(=O)OCC(COC(C)=O)OC(C)=O
inactive: all assays above

CCC(C)N(C)C(=O)c1cc2ccccc2c(-c2ccccc2Cl)n1 (configuration not stated)
active: [4] 8.59 µM
not listed: [8]
inactive: all other assays above

O=C(O)CC(O)(CC(=O)O)C(=O)O
inactive: all assays above

CCCCCCCCCC[N+](C)(C)[O-]
inactive: all assays above

Oc1ccccc1O
not listed: [8]
inactive: all other assays above

NC=O
not listed: [4]
inactive: all other assays above

CN(C)CCCN(C)CCCN(C)C
not listed: [4]
inactive: all other assays above

C/C=C/c1ccc(OC)cc1
not listed: [4]
inactive: all other assays above

c1ccc2occc2c1
inactive: all assays above

Cc1c(C)c2c(c(C)c1O)CCC(C)(COc1ccc(CC3SC(=O)NC3=O)cc1)O2 (configuration not stated)
active: [1] 92.7 µM | [2] 23.2 µM | [3] 93.6 µM | [7] 50 µM | [8] 66.8 µM
inactive: [5] | [6] | [9] | HGF (gene 3082)

CC(COCC(C)OC(=O)c1ccccc1)OC(=O)c1ccccc1 (configuration not stated)
inactive: all assays above
